# Measured values from PubChem BioAssay (NCATS).
# Where “and” joins values, the source holds several entries; their conditions need not be identical. Equal values may be shown once. Records with an inconclusive call do not appear. Values without a mark were called inactive. Calls of active or inactive are those of the source. Calls come from the whole dose curve.
# Legend:
# [1] = target: Bile acid receptor (Homo sapiens) (UniProt Q96RI1); assay: qHTS assay for small molecule agonists of farnesoid X receptor signaling (AID 588527); details: HEK293T FXR-UAS-bla, beta-lactamase ratio, 16 h; activation: hits give high values;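 note: series mostly up to about 77 µM; 0% = vehicle basal and 100% = reference agonist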
# Sequence of Bile acid receptor (Homo sapiens) (Q96RI1 whole entry, looked up): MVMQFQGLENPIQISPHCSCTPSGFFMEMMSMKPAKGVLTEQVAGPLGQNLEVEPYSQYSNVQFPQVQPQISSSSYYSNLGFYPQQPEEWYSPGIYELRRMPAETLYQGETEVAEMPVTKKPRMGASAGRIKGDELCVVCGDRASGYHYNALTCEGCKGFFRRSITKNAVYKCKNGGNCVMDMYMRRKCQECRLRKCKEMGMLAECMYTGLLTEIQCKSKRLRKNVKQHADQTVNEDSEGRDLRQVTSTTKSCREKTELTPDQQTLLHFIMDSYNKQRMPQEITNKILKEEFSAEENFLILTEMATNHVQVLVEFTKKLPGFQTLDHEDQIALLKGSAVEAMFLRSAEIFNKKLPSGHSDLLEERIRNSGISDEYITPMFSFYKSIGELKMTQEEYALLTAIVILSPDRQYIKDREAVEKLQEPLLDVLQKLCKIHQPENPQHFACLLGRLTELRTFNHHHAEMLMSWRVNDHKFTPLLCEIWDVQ
# Procedure, shortened: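 Agonist-mode beta-lactamase reporter in GeneBLAzer FXR-UAS-bla HEK293T cells, titration up to 92 uM, 16 h exposure at 37 C, CCF4 fluorescence. Response scaled to DMSO (0%) and 100 uM chenodeoxycholic acid (100%), then Hill-fitted for EC50 and efficacy.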
# [2] = target: Peroxisome proliferator-activated receptor delta (Homo sapiens) (UniProt Q03181); assay: qHTS assay for small molecule agonists of peroxisome proliferator-activated receptor delta signaling (AID 588534);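 note: 0% = DMSO basal wells and 100% = positive control agonist at 10 µM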
# Sequence of Peroxisome proliferator-activated receptor delta (Homo sapiens) (Q03181 whole entry, looked up): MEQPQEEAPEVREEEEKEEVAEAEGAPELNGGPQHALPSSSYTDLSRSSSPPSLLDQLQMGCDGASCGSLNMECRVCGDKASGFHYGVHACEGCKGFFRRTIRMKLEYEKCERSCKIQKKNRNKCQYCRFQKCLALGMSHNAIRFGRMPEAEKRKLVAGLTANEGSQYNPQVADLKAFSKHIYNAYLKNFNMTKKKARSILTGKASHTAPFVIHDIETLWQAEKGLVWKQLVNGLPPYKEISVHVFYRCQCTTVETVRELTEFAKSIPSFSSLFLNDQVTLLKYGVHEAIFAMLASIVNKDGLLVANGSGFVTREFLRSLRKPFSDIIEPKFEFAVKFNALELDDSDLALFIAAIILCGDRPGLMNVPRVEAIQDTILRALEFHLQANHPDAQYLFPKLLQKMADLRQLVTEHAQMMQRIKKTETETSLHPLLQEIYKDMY
# Procedure, shortened: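 Cells carrying a PPAR-delta beta-lactamase reporter were treated with compounds for 18 h at 37 °C in agonist mode. CCF4 fluorescence was read after 2 h; EC50 and efficacy from Hill fits.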
SMILES,activation [1],outcome [2]
O=c1[nH]c(=O)c2[nH]cnc2[nH]1,-9.18%,inactive
Oc1c(Cl)ccc(Cl)c1Cl,-2.11%,inactive
CCOCCOCCOC(C)=O,-3.45%,inactive
NNS(=O)(=O)c1ccc(Oc2ccc(S(=O)(=O)NN)cc2)cc1,-0.0085%,inactive
CCOC(=O)NCCOc1ccc(Oc2ccccc2)cc1,2.99%,inactive
C=CC(=O)OCCCC,-3.45%,inactive
CCCCCCCCCCCC[N+](C)(C)[O-],8.79%,inactive
CC1=CC(=O)CC(C)(C)C1(O)/C=C/C(C)=C\C(=O)O (configuration not stated),-3.19%,inactive
C[Si](C)(C)O[Si](C)(C)C,-0.871%,inactive
OCC(O)CO,-1.04% and -2.12%,inactive
Clc1ccccn1,-2.48%,inactive
c1ccc(SCCSc2ccccc2)cc1,-0.837%,inactive
Cc1ccccc1C#N,-0.262%,inactive
CCC(C)OC(=O)N1CCCCC1CCO (configuration not stated),1.43%,inactive
O=C(O)c1ccccc1Cl,1.39%,inactive
CN(C)CCOCCN(C)C,-0.638%,inactive
O=C(Cl)c1cccc([N+](=O)[O-])c1,-3.83%,inactive
CO/N=C1\C[C@]2(C[C@@H]3C[C@@H](C/C=C(\C)C[C@@H](C)/C=C/C=C4\CO[C@@H]5[C@H](O)C(C)=C[C@@H](C(=O)O3)[C@]45O)O2)O[C@H](/C(C)=C/C(C)C)[C@H]1C,6.07%,inactive
Nc1ccc(N=Nc2ccccc2)c(N)c1,-2.91%,inactive
CC1=C(/C=C/C(C)=C/C=C/C(C)=C/C=O)C(C)(C)CCC1,23.6%,inactive
Nc1nc(-c2ccccc2)cs1,2.42%,inactive
Cc1ccccc1Br,-2.02%,inactive
Cc1ccc2c(c1[N+](=O)[O-])C(=O)c1ccccc1C2=O,-4.5%,inactive

SMILES,activation [1],outcome [2]
C=CC(=O)OCCOCCOCCOCCOC(=O)C=C,26.3%,inactive
CCOc1ccc(NC(=O)OC(C)C)cc1OCC,-1.45%,inactive
CN(C)CCCCl,-3.17%,inactive
CC(C)=CCC/C(C)=C\CO,-0.74%,inactive
Cc1ccc(C)o1,1.14%,inactive
C(=C/c1ccccc1)/c1ccccc1,-2.54%,inactive
CNc1nc(=O)n(C2CCC(O)CC2)c(=O)n1C (configuration not stated),2.07%,inactive
CCCCCCCCCCCCc1ccccc1,3.31%,inactive
CCCCC(CC)COP(=O)(O)OCC(CC)CCCC (configuration not stated),-0.5%,inactive
N[C@@H](Cc1ccccc1)C(=O)O,1.47%,inactive
CCCC(Cl)CCCC(Cl)CCC(Cl)CCC(Cl)CCC(Cl)CCCC(Cl)CCC (configuration not stated),1.98%,inactive
C=C(C)C(=O)OCCCCCCCCCCCCCCCC,-3.87%,inactive
C=C(C)C(=O)OC,-1.27%,inactive
CCCCC(CC)COCCCN (configuration not stated),-0.0297%,inactive
CCCCCCCC[Si](Cl)(Cl)Cl,0.799%,inactive
CC(C)(C)c1n[nH]c(=O)n(N)c1=O,2.05%,inactive
CCc1cccc(C)c1N(C(=O)CS(=O)(=O)O)[C@@H](C)COC,1.55%,inactive
Nc1cc(Cl)c(N)c(Cl)c1,-3.48%,inactive
CN(C)c1nc(=O)n(C2CCC(O)CC2)c(=O)n1C (configuration not stated),2.83%,inactive
CCCC/C=C\CCCCCCCCO,-5.44%,inactive
CC(=O)c1c(C)c([N+](=O)[O-])c(C(C)(C)C)c([N+](=O)[O-])c1C,1.55%,inactive
C[C@]12CCC(=O)C=C1CC[C@@H]1[C@@H]2[C@@H](O)C[C@]2(C=O)[C@@H](C(=O)CO)CC[C@@H]12,1.4%,inactive
O=C(O)c1ccc(O)cc1O,1.07% and -1.82%,inactive

SMILES,activation [1],outcome [2]
O=C1C=CCCC1,-1.48%,inactive
CC1(C)C(=O)N(Br)C(=O)N1Br,1.27%,inactive
CCN(Cc1cccc(S(=O)(=O)O)c1)c1ccc(C(=C2C=CC(=[N+](CC)Cc3cccc(S(=O)(=O)O)c3)C=C2)c2ccccc2S(=O)(=O)[O-])cc1,-1.6%,inactive
NC(=O)/N=N/C(N)=O,-1.16%,inactive
O=[N+]([O-])c1cc(Cl)c(Cl)c(Cl)c1Cl,-3.36%,inactive
CC(=O)OC(C(=O)c1ccccc1)c1ccccc1 (configuration not stated),-3.38%,inactive
C=Cc1ccccc1C=C,-0.167%,inactive
Nc1c(Cl)cc(Cl)cc1Cl,0.611%,inactive
CCC/C(=N\OCC)C1=C(O)CC(O)(CC(C)S(=O)(=O)CC)CC1=O (configuration not stated),0.69%,inactive
CC(C)(C)c1cccc(C(C)(C)C)c1O,-3.57%,inactive
CN=C(N)NCC1CCOC1 (configuration not stated),-3.33% and 1.46%,inactive
CO[Si](CCCOCC1CO1)(OC)OC (configuration not stated),-0.427%,inactive
CCc1c(C(=O)O)c(=O)cnn1-c1ccc(Cl)cc1,1.28%,inactive
FC(F)(F)c1ccccc1Cl,-1.54%,inactive
OC1CCC(C2CCCCC2)CC1 (configuration not stated),0.637%,inactive
C=Cc1ccccc1Cl,0.519%,inactive
C=C(C)C(=O)OCCCCCC,-1.11%,inactive
CCCCO,0.769% and 0.512%,inactive
COc1cc(-c2ccc(N=C=O)c(OC)c2)ccc1N=C=O,0.158%,inactive
CCCCOCCOCCOCCCC,-0.244%,inactive
Cc1cccc([N+](=O)[O-])c1C(=O)O,-1.22%,inactive
Clc1ccc(Cl)c(Cl)c1Cl,1.31% and 2.13%,inactive
COC(=O)c1cccc(C)c1S(=O)(=O)NC(=O)Nc1nc(OCC(F)(F)F)nc(N(C)C)n1,-2.17%,inactive

SMILES,activation [1],outcome [2]
Cc1ccc(C#N)cc1,-2.61%,inactive
CC(C)O.CC(C)O.CC(C)O.CC(C)O.[Ti],-5.62%,inactive
c1ccc(COCc2ccccc2)cc1,-1.69%,inactive
COC(=O)c1ccccc1S(=O)(=O)NC(=O)Nc1nc(OC(F)F)cc(OC(F)F)n1,2.12%,inactive
CCCCCCCC/C=C\CCCCCCCC(=O)O,-0.994% and -1.49%,inactive
C=Cc1ccc(C=C)cc1,-3.75%,inactive
COc1cc(Cl)c(OC)cc1N,-0.889%,inactive
O=C(/C=C/c1ccc(O)c(O)c1)O[C@@H](C(=O)O)[C@@H](OC(=O)/C=C/c1ccc(O)c(O)c1)C(=O)O,-1.16%,inactive
C1CCOC1,-4.53%,inactive
CC(CCC(=O)O)(c1ccc(O)cc1)c1ccc(O)cc1,-2.09% and 0.383%,inactive
Cc1ccc2oc(=O)ccc2c1,0.64% and 1.95%,inactive
Nc1cccc2c(=O)[nH][nH]c(=O)c12,1.93%,inactive
O=C(OCCOCCOC(=O)c1ccccc1)c1ccccc1,-0.568%,inactive
C=Cc1ccc(P(c2ccccc2)c2ccccc2)cc1,-1.25%,inactive
CCCCCO,-1.91%,inactive
CC(Cl)(Cl)C(=O)OCCOc1cc(Cl)c(Cl)cc1Cl,0.229%,inactive
C=C(C)C(=O)OCC(C)C,-0.219%,inactive
COc1nc(C)nc(NC(=O)NS(=O)(=O)c2ccccc2OCCCl)n1,-2.13%,inactive
O=S(=O)(O)c1cc(S(=O)(=O)O)c2c(N=Nc3ccccc3)c(O)ccc2c1,2.46%,inactive
C=C(C)C(=O)OCCCCCCCCCC,-1.22%,inactive
Cc1ccccc1C(N)=O,2.86%,inactive
CC(=O)N(CCN(C(C)=O)C(C)=O)C(C)=O,1.43%,inactive
